# Reference: the supplement of paper PMC12636033
# ± gives the standard deviation of the averaged measurements. Over roughly 33,000 sequences, “E-score (rank enrichment, -0.5 to 0.5)” has its median near -0.0043; the highest 2% begin near 0.24. The sample holds the highest values, similar sequences and a random draw of the others, so the mix is not that of the screen.
# Tested on: 2Sp-muMax20 (muMax20 with two 2,6-bis(methyl)pyridine Cys staples)
# Assay: PBM 8-mer E-score (E-score (rank enrichment, -0.5 to 0.5)); higher = stronger preferential binding
# Protocol: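 Protein binding microarray (universal PBM chip covering all 10-mers in fixed probe flanks) with chemically synthesized human Max(13-93) bHLH-LZ analogs (not full-length Max) bearing noncanonical residues (hArg, Tha, Aib, Nle at 65) and aromatic Cys staples. Read-out per 8-mer (and its reverse complement): E-score (rank-based enrichment, -0.5 to 0.5) and Z-score of median probe intensity.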
row,Sequence,PBM 8-mer E-score
1,CACCTGAC,0.0247 ± 0.0091
2,GTTTAATA,0.203 ± 0.062
3,CCACCCCC,-0.0899 ± 0.002
4,CTCCCCTA,0.106 ± 0.087
5,ATTGGGCC,0.00386 ± 0.043
6,CACGCGTG,0.376 ± 0.015
7,ACCGAAAA,-0.0179 ± 0.15
8,CACATGTC,0.0937 ± 0.018
9,ATATAATG,0.235 ± 0.0039
10,CATACCTA,0.0465 ± 0.0019
11,AGTAATTA,0.256 ± 0.051
12,ATGATATG,0.199 ± 0.075
13,GACCGACA,-0.18 ± 0.052
14,AGCATGCC,0.0906 ± 0.028
15,AAATATTG,0.075 ± 0.0023
16,TAATATTA,0.343 ± 0.044
17,CTGTATTA,0.141 ± 0.0065
18,AGTCACGG,-0.147 ± 0.052
19,AACGAGCC,-0.0314 ± 0.029
20,AAGCCAGT,-0.0999 ± 0.034
21,TATATATA,0.315 ± 0.019
22,ATACTTTG,0.185 ± 0.015
23,CTCGATCA,0.0252 ± 0.013
24,TTATAAAA,0.272 ± 0.021
25,AAACATAA,0.289 ± 0.0052

row,Sequence,PBM 8-mer E-score
1,ACCGCCCC,0.132 ± 0.0083
2,CCCAATTC,0.246 ± 0.083
3,GCCTTGAC,-0.0306 ± 0.049
4,GACAATAA,0.188 ± 0.0055
5,AAATAGGT,0.241 ± 0.0095
6,CGATTGCA,0.000985 ± 0.025
7,AGAAGGTC,0.126 ± 0.039
8,TAGACATA,0.0769 ± 0.014
9,CCAAAGGA,-0.134 ± 0.0027
10,GGCGAGAC,-0.0185 ± 0.036
11,TAATTATA,0.245 ± 0.027
12,CGCATGCG,0.286 ± 0.02
13,ACGCACAA,0.0234 ± 0.071
14,GAAATCAC,0.142 ± 0.072
15,CTCATGAG,0.319 ± 0.028
16,ATCCCCAT,0.104 ± 0.064
17,ACTATATC,0.302 ± 0.055
18,ACGTGTCT,0.26 ± 0.046
19,GAATGTGA,0.00134 ± 0.14
20,AATTTGGA,0.0583 ± 0.086
21,CGCATGCA,0.161 ± 0.026
22,AGTAACAT,0.294 ± 0.018
23,CCCACCAA,0.127 ± 0.019
24,CATTCACA,0.248 ± 0.016
25,AGCGTTAA,0.0977 ± 0.058

row,Sequence,PBM 8-mer E-score
1,CAAAAGTG,0.11 ± 0.016
2,AGTAGAAC,0.0268 ± 0.014
3,GTGGTCGA,0.0711 ± 0.071
4,CATATTGC,0.164 ± 0.033
5,AAATATAC,0.087005 ± 2.1e-05
6,CATAGCAA,0.199 ± 0.072
7,AACGTGAC,0.147 ± 0.045
8,ACGCACGA,0.0583 ± 0.035
9,GCTAGACC,-0.164 ± 0.049
10,ATGTAAAA,0.274 ± 0.016
11,CATATACG,0.0657 ± 0.013
12,CCCCACCC,0.23 ± 0.1
13,TGTATGAA,0.0767 ± 0.054
14,CACATCTG,-0.0474 ± 0.049
15,CTTTCAAA,0.236 ± 0.026
16,GTGATACA,0.0186 ± 0.033
17,GCGCGCAA,0.184 ± 0.057
18,ATATGTGA,0.311 ± 0.022
19,GCCGAAGA,-0.0625 ± 0.053
20,CGGGACCG,-0.357 ± 0.032
21,CAATAGTC,-0.0201 ± 0.017
22,GCCCACAC,0.076 ± 0.018
23,CCGCTTGC,-0.142 ± 0.036
24,TAAACGAA,0.143 ± 0.00096
25,ATAAAAAC,0.116 ± 0.046

row,Sequence,PBM 8-mer E-score
1,CGAGTAAC,-0.108 ± 0.036
2,GCAACGTA,-0.119 ± 0.038
3,ACATGTTA,0.3172 ± 0.0015
4,GTAAATAC,0.0558 ± 0.018
5,TGCATTAA,0.285 ± 0.014
6,ACGTATAA,0.125 ± 0.024
7,CAAAAGGC,0.0445 ± 0.053
8,CGGGACGA,-0.1379 ± 0.00041
9,GAGGGTTA,0.064 ± 0.0085
10,ATTAGAAT,0.248 ± 0.033
11,GACGTGCC,-0.0934 ± 0.065
12,GAAGTCTA,0.0975 ± 0.1
13,ACCGCGTA,-0.0143 ± 0.044
14,CTAATGTA,0.0902 ± 0.11
15,CTCTCAGA,-0.148 ± 0.12
16,AACTATTA,0.169 ± 0.027
17,CATCTTGA,0.00562 ± 0.03
18,ACACGTAT,0.178 ± 0.052
19,AAAATGAG,0.267 ± 0.012
20,ATTACATG,0.242 ± 0.037
21,GGTAAACC,-0.203 ± 0.077
22,CACGTGAA,0.392 ± 0.022
23,TGACATAA,0.128 ± 0.05
24,ATTGTCTC,-0.126 ± 0.07
25,CCGGCGGC,-0.269 ± 0.029

row,Sequence,PBM 8-mer E-score
1,GATATTAA,0.118 ± 0.0066
2,AAGAATCA,0.116 ± 0.04
3,ACCACCCG,-0.146 ± 0.077
4,AGCATGCG,0.275 ± 0.0033
5,CCATCATA,0.153 ± 0.082
6,ACCCGCCC,0.3697 ± 0.0017
7,ACACCATG,0.0073 ± 0.025
8,CCGATCGC,0.00661 ± 0.018
9,CTTAACTA,0.092 ± 0.0028
10,AAATAGGC,0.0753 ± 0.026
11,CCCAGGTA,-0.0104 ± 0.052
12,TAATACGA,-0.0384 ± 0.02
13,ACCCCACC,0.236 ± 0.05
14,GTCGCGAC,0.314 ± 0.014
15,AATGTACA,0.0795 ± 0.02
16,ACATGCAC,0.0958 ± 0.01
17,AGTAGGAG,-0.0281 ± 0.053
18,TAAATAGA,0.000425 ± 0.01
19,ATAATTAA,0.183 ± 0.096
20,CCCCTTCC,-0.00527 ± 0.1
21,AGATTGCA,0.0232 ± 0.053
22,CGCCCTAC,-0.00866 ± 0.015
23,CAGCAACG,-0.129 ± 0.075
24,GATAAACC,-0.167 ± 0.039
25,CTAGAGTC,-0.122 ± 0.025

row,Sequence,PBM 8-mer E-score
1,AGGTGTCG,-0.0243 ± 0.082
2,ATCACGAG,-0.0973 ± 0.13
3,ATGCATAA,0.114 ± 0.045
4,CGAAGAAA,0.223 ± 0.059
5,GTTACATA,0.106 ± 0.096
6,ACGCCCCA,0.284 ± 0.013
7,ATGTGTGC,-0.0334 ± 0.049
8,CACGATAA,0.0394 ± 0.0045
9,CATATATG,0.308 ± 0.036
10,ATGTGAAA,0.319 ± 0.026
11,GCCGCCCC,0.0266 ± 0.044
12,CAACCCAA,0.0124 ± 0.094
13,ACAAACTA,0.115 ± 0.0062
14,ACTTTATG,0.281 ± 0.065
15,ATTTGCCA,-0.024 ± 0.041
16,GCACATAA,0.121 ± 0.02
17,ATACGTAC,0.185 ± 0.07
18,ATATAAAA,0.3008 ± 0.00046
19,CCCTCGCA,0.109 ± 0.031
20,CGCGCGTA,0.176 ± 0.021
21,AGGTTGCC,-0.164 ± 0.035
22,AAATGCTG,0.0946 ± 0.018
23,ATTTTTAG,-0.0464 ± 0.14
24,ACGAAGAA,0.16 ± 0.06
25,ATTTATGA,0.149 ± 0.03

row,Sequence,PBM 8-mer E-score
1,TAGCCCCA,0.324 ± 0.022
2,TGACTACA,0.0909 ± 0.018
3,ATATAAAG,0.21 ± 0.017
4,AATATTGG,0.0895 ± 0.038
5,GTATCAGA,-0.0699 ± 0.043
6,ACGAGCCT,-0.00942 ± 0.0098
7,AATTAATT,0.242 ± 0.031
8,ACCTGGAT,-0.149 ± 0.028
9,CGAGGGGA,0.021 ± 0.025
10,CTCATGAC,0.0229 ± 0.022
11,AGGGCTCA,-0.0979 ± 0.031
12,ATAGCATA,0.204 ± 0.038
13,ATATTGAA,0.0994 ± 0.059
14,ATACCGCA,0.013 ± 0.035
15,CACGTGGG,0.436 ± 0.0081
16,CGTATGCC,-0.0525 ± 0.034
17,AACGTGTC,0.0326 ± 0.036
18,ACGCGCGC,0.206 ± 0.0084
19,ATACCATG,0.102 ± 0.057
20,CATATATC,0.232 ± 0.0054
21,ACAGACGG,-0.07 ± 0.089
22,CAAATAAC,0.238 ± 0.041
23,ACCAATTC,-0.0718 ± 0.0024
24,GATGCGTA,0.12 ± 0.027
25,ACTTCACA,0.00636 ± 0.061

row,Sequence,PBM 8-mer E-score
1,ACGTGTGC,0.238 ± 0.029
2,ATATCCTC,0.265 ± 0.056
3,AATACAGA,0.00182 ± 0.094
4,GACTAGAA,0.177 ± 0.023
5,CGGTTACG,-0.19 ± 0.072
6,GGCAGTAC,0.105 ± 0.086
7,CATGTTTC,0.0659 ± 0.0045
8,CTAAGCTA,-0.0343 ± 0.0085
9,ACAGGACC,-0.187 ± 0.045
10,GATGATTA,0.103 ± 0.0017
11,AAAACATG,0.24 ± 0.078
12,GTTAACTA,0.2576 ± 0.002
13,ACCCCCAA,-0.142 ± 0.059
14,AGGAGGGA,0.000855 ± 0.036
15,AATGTAAA,0.311 ± 0.014
16,GACTCAGC,-0.176 ± 0.036
17,AGCACCAG,-0.0554 ± 0.022
18,AGCATGTG,0.223 ± 0.016
19,ATAAGGTA,0.164 ± 0.031
20,GGTTCTAA,-0.026 ± 0.026
21,CGGAGTTA,-0.187 ± 0.057
22,CGCATTAA,0.0861 ± 0.014
23,CACCCCAC,0.265 ± 0.007
24,CTGTCATA,0.179 ± 0.043
25,GACGCGCC,-0.0693 ± 0.078

row,Sequence,PBM 8-mer E-score
1,ACTGTAGG,0.0115 ± 0.027
2,CGTTGTGA,-0.116 ± 0.13
3,CAACCTCC,-0.00017 ± 0.065
4,AATAAAAG,0.25 ± 0.074
5,ACCGCGTC,-0.0765 ± 0.041
6,AGCGTATA,0.0565 ± 0.04
7,CGCGCGCG,0.2 ± 0.077
8,AGACAATC,0.0678 ± 0.067
9,CCCAGCTC,-0.0772 ± 0.05
10,AGTATCTA,0.3 ± 0.034
11,TCCGATAA,-0.23 ± 0.14
12,CGATAAGC,-0.0518 ± 0.16
13,ATGATAGA,0.079 ± 0.01
14,ATATCTCC,0.197 ± 0.016
15,TCGCCCAA,0.0937 ± 0.081
16,ATTGCATC,0.134 ± 0.014
17,AGGTGGTG,-0.104 ± 0.087
18,GTATCTCA,0.17 ± 0.075
19,AAAGGAGA,0.0434 ± 0.019
20,CTTTCCGA,-0.294 ± 0.038
21,CTATGGGC,-0.0549 ± 0.074
